# Measurements taken from the supplement of paper PMC12282887.
# ± gives the standard deviation of the averaged measurements.
# Assays:
# Experiment in all cases: promoter activity interaction Z-score (Lux/OD deviation from empty-vector control); higher = stronger promoter induction by the compound
# [1] = system: E. coli BW25113 acrABp lux reporter
# Procedure, shortened: (§1)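 In 384-well plates, 40 µl LB Lennox cultures of E. coli BW25113 with low-copy luxCDABE promoter reporters grew at 37°C. Optical density at 600 nm and light output were recorded every 30 min for 12 h, with windows of 0–8 h for wild type and 1–9 h for deletion strains, and wells under 10% of the median growth value were left out. Each value is a Z-transformed residual of growth-normalised luminescence fitted against a control.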
# [2] = system: E. coli BW25113 micFp lux reporter
# Procedure, shortened: as §1
# [3] = system: E. coli BW25113 ompFp lux reporter
# Procedure, shortened: as §1
# [4] = system: E. coli BW25113 robp lux reporter
# Procedure, shortened: as §1
# [5] = system: E. coli BW25113 soxSp lux reporter
# Procedure, shortened: as §1
# [6] = system: E. coli BW25113 tolCp lux reporter
# Procedure, shortened: as §1
# [7] = 1329.2 µg/ml, genetic background: wild type
# [8] = 1329.2 µg/ml, genetic background: ΔmarA
# [9] = 1329.2 µg/ml, genetic background: Δrob
# [10] = 1329.2 µg/ml, genetic background: ΔsoxS
# [11] = 2658.5 µg/ml, genetic background: wild type
# [12] = 2658.5 µg/ml, genetic background: ΔmarA
# [13] = 2658.5 µg/ml, genetic background: Δrob
# [14] = 2658.5 µg/ml, genetic background: ΔsoxS
# [15] = 5317 µg/ml, genetic background: wild type
# [16] = 5317 µg/ml, genetic background: ΔmarA
# [17] = 5317 µg/ml, genetic background: Δrob
# [18] = 5317 µg/ml, genetic background: ΔsoxS
# [19] = 10634 µg/ml, genetic background: wild type
# [20] = 10634 µg/ml, genetic background: ΔmarA
# [21] = 10634 µg/ml, genetic background: ΔsoxS
# [22] = 0.12 µg/ml, genetic background: wild type
# [23] = 0.12 µg/ml, genetic background: ΔmarA
# [24] = 0.12 µg/ml, genetic background: Δrob
# [25] = 0.12 µg/ml, genetic background: ΔsoxS
# [26] = 0.23 µg/ml, genetic background: wild type
# [27] = 0.23 µg/ml, genetic background: ΔmarA
# [28] = 0.23 µg/ml, genetic background: Δrob
# [29] = 0.23 µg/ml, genetic background: ΔsoxS
# [30] = 0.47 µg/ml, genetic background: wild type
# [31] = 0.47 µg/ml, genetic background: ΔmarA
# [32] = 0.47 µg/ml, genetic background: Δrob
# [33] = 0.47 µg/ml, genetic background: ΔsoxS
compound,measurement,setting,value
CCN(CC)CCOC(=O)c1ccc(N)cc1 [Procaine],promoter activity interaction Z-score,[1]; [7],-0.662 ± 0.28
same,promoter activity interaction Z-score,[1]; [8],-0.602 ± 0.28
same,promoter activity interaction Z-score,[1]; [9],-0.872 ± 0.16
same,promoter activity interaction Z-score,[1]; [10],-0.805 ± 0.27
same,promoter activity interaction Z-score,[1]; [11],-0.675 ± 0.27
same,promoter activity interaction Z-score,[1]; [12],-0.191 ± 0.011
same,promoter activity interaction Z-score,[1]; [13],-0.754 ± 0.019
same,promoter activity interaction Z-score,[1]; [14],-0.807 ± 0.058
same,promoter activity interaction Z-score,[1]; [15],-0.798 ± 0.5
same,promoter activity interaction Z-score,[1]; [16],0.353 ± 0.5
same,promoter activity interaction Z-score,[1]; [17],-0.739 ± 0.25
same,promoter activity interaction Z-score,[1]; [18],-1.88 ± 0.78
same,promoter activity interaction Z-score,[1]; [19],-0.735 ± 0.28
same,promoter activity interaction Z-score,[1]; [20],-0.543 ± 0.93
same,promoter activity interaction Z-score,[1]; [21],-1.22 ± 0.13
same,promoter activity interaction Z-score,[2]; [7],0.885 ± 0.053
same,promoter activity interaction Z-score,[2]; [8],0.505 ± 0.026
same,promoter activity interaction Z-score,[2]; [9],0.103 ± 0.024
same,promoter activity interaction Z-score,[2]; [10],1.88 ± 0.031
same,promoter activity interaction Z-score,[2]; [11],1.93 ± 1.1
same,promoter activity interaction Z-score,[2]; [12],0.738 ± 0.027
same,promoter activity interaction Z-score,[2]; [13],0.206 ± 0.083
same,promoter activity interaction Z-score,[2]; [14],3.42 ± 0.14
same,promoter activity interaction Z-score,[2]; [15],2.99 ± 1
same,promoter activity interaction Z-score,[2]; [16],0.535 ± 0.11
same,promoter activity interaction Z-score,[2]; [17],0.692 ± 0.16
same,promoter activity interaction Z-score,[2]; [18],3.95 ± 0.25
same,promoter activity interaction Z-score,[2]; [19],4.96 ± 1.1
same,promoter activity interaction Z-score,[2]; [20],0.433 ± 0.12
same,promoter activity interaction Z-score,[2]; [21],1.99 ± 0.39
same,promoter activity interaction Z-score,[3]; [7],-1.52 ± 0.52
same,promoter activity interaction Z-score,[3]; [8],-1.23 ± 0.023
same,promoter activity interaction Z-score,[3]; [9],-1 ± 0.25
same,promoter activity interaction Z-score,[3]; [10],-1.06 ± 0.18
same,promoter activity interaction Z-score,[3]; [11],-1.95 ± 0.51
same,promoter activity interaction Z-score,[3]; [12],-1.57 ± 0.11
same,promoter activity interaction Z-score,[3]; [13],-1.23 ± 0.6
same,promoter activity interaction Z-score,[3]; [14],-2.1 ± 0.11
same,promoter activity interaction Z-score,[3]; [15],-2.79 ± 0.89
same,promoter activity interaction Z-score,[3]; [16],-2.57 ± 0.088
same,promoter activity interaction Z-score,[3]; [17],-2.71 ± 0.78
same,promoter activity interaction Z-score,[3]; [18],-3.43 ± 0.31
same,promoter activity interaction Z-score,[3]; [19],-3.06 ± 0.97
same,promoter activity interaction Z-score,[3]; [20],-3.26 ± 0.22
same,promoter activity interaction Z-score,[3]; [21],-2.71 ± 0.13
same,promoter activity interaction Z-score,[4]; [7],-0.965 ± 0.38
same,promoter activity interaction Z-score,[4]; [8],-0.355 ± 0.47
same,promoter activity interaction Z-score,[4]; [9],-0.376 ± 0.3
same,promoter activity interaction Z-score,[4]; [10],-0.451 ± 0.9
same,promoter activity interaction Z-score,[4]; [11],-0.714 ± 0.31
same,promoter activity interaction Z-score,[4]; [12],-0.386 ± 0.2
same,promoter activity interaction Z-score,[4]; [13],-0.635 ± 0.58
same,promoter activity interaction Z-score,[4]; [14],-1.84 ± 0.3
same,promoter activity interaction Z-score,[4]; [15],-0.969 ± 0.17
same,promoter activity interaction Z-score,[4]; [16],-0.0415 ± 0.013
same,promoter activity interaction Z-score,[4]; [17],-1.1 ± 0.3
same,promoter activity interaction Z-score,[4]; [18],-1.99 ± 0.064
same,promoter activity interaction Z-score,[4]; [19],-0.708 ± 0.78
same,promoter activity interaction Z-score,[4]; [20],-0.129 ± 0.82
same,promoter activity interaction Z-score,[4]; [21],-0.881 ± 1.3
same,promoter activity interaction Z-score,[5]; [7],0.403 ± 0.099
same,promoter activity interaction Z-score,[5]; [8],0.609 ± 0.067
same,promoter activity interaction Z-score,[5]; [9],0.838 ± 0.31
same,promoter activity interaction Z-score,[5]; [10],0.324 ± 0.23
same,promoter activity interaction Z-score,[5]; [11],0.281 ± 0.23
same,promoter activity interaction Z-score,[5]; [12],1.06 ± 0.17
same,promoter activity interaction Z-score,[5]; [13],1.61 ± 0.96
same,promoter activity interaction Z-score,[5]; [14],0.224 ± 0.071
same,promoter activity interaction Z-score,[5]; [15],0.719 ± 0.53
same,promoter activity interaction Z-score,[5]; [16],1.68 ± 0.037
same,promoter activity interaction Z-score,[5]; [17],1.63 ± 0.81
same,promoter activity interaction Z-score,[5]; [18],0.114 ± 0.72
same,promoter activity interaction Z-score,[5]; [19],0.878 ± 0.58
same,promoter activity interaction Z-score,[5]; [20],1.37 ± 0.74
same,promoter activity interaction Z-score,[5]; [21],-0.539 ± 1.1
same,promoter activity interaction Z-score,[6]; [7],0.541 ± 0.79
same,promoter activity interaction Z-score,[6]; [8],-0.042 ± 0.17
same,promoter activity interaction Z-score,[6]; [9],0.413 ± 1.2
same,promoter activity interaction Z-score,[6]; [10],-0.32 ± 1.4
same,promoter activity interaction Z-score,[6]; [11],0.257 ± 0.23
same,promoter activity interaction Z-score,[6]; [12],-0.2 ± 0.34
same,promoter activity interaction Z-score,[6]; [13],0.54 ± 1.8
same,promoter activity interaction Z-score,[6]; [14],-0.137 ± 0.1
same,promoter activity interaction Z-score,[6]; [15],-1.14 ± 0.3
same,promoter activity interaction Z-score,[6]; [16],-0.284 ± 0.59
same,promoter activity interaction Z-score,[6]; [17],-0.2 ± 0.18
same,promoter activity interaction Z-score,[6]; [18],0.786 ± 1
same,promoter activity interaction Z-score,[6]; [19],2.42 ± 2.2
same,promoter activity interaction Z-score,[6]; [20],1.73 ± 2.4
same,promoter activity interaction Z-score,[6]; [21],0.696
NC[C@H]1O[C@H](O[C@H]2[C@H](O)[C@@H](O[C@H]3O[C@H](CO)[C@@H](O)[C@H](N)[C@H]3O)[C@H](N)C[C@@H]2N)[C@H](N)C[C@@H]1O [Tobramycin],promoter activity interaction Z-score,[1]; [22],0.275 ± 0.78
same,promoter activity interaction Z-score,[1]; [23],-0.0864 ± 0.66
same,promoter activity interaction Z-score,[1]; [24],-0.374 ± 0.06
same,promoter activity interaction Z-score,[1]; [25],-0.499 ± 0.77
same,promoter activity interaction Z-score,[1]; [26],0.0585 ± 0.16
same,promoter activity interaction Z-score,[1]; [27],-1.02 ± 0.59
same,promoter activity interaction Z-score,[1]; [28],-0.281 ± 0.11
same,promoter activity interaction Z-score,[1]; [29],-0.243 ± 0.067
same,promoter activity interaction Z-score,[1]; [30],0.268 ± 0.32
same,promoter activity interaction Z-score,[1]; [31],0.0843 ± 0.8
same,promoter activity interaction Z-score,[1]; [32],0.184 ± 0.22
same,promoter activity interaction Z-score,[1]; [33],-0.000211 ± 0.53
same,promoter activity interaction Z-score,[2]; [22],0.116 ± 0.093
same,promoter activity interaction Z-score,[2]; [23],-0.103 ± 0.25
same,promoter activity interaction Z-score,[2]; [24],-0.119 ± 0.027
same,promoter activity interaction Z-score,[2]; [25],-0.254 ± 0.025
same,promoter activity interaction Z-score,[2]; [26],0.0087 ± 0.2
same,promoter activity interaction Z-score,[2]; [27],-0.183 ± 0.0032
same,promoter activity interaction Z-score,[2]; [28],-0.106 ± 0.21
same,promoter activity interaction Z-score,[2]; [29],0.447 ± 0.0099
same,promoter activity interaction Z-score,[2]; [30],0.395 ± 0.47
same,promoter activity interaction Z-score,[2]; [31],-0.0629 ± 0.026
same,promoter activity interaction Z-score,[2]; [32],-0.0597 ± 0.061
same,promoter activity interaction Z-score,[2]; [33],-0.0982 ± 0.012
same,promoter activity interaction Z-score,"[2]; 0.94 µg/ml, genetic background: ΔmarA",-0.362
same,promoter activity interaction Z-score,"[2]; 0.94 µg/ml, genetic background: Δrob",-0.382
same,promoter activity interaction Z-score,[3]; [22],-0.387 ± 0.068
same,promoter activity interaction Z-score,[3]; [23],-0.3 ± 0.42
same,promoter activity interaction Z-score,[3]; [24],-0.413 ± 0.19
same,promoter activity interaction Z-score,[3]; [25],-0.487 ± 0.17
